# Data published in PubChem BioAssay (NCI).
# This is part of a sample that, as a whole, favours compounds with a hit. Of some 79,000 tested, about 15% had one in any assay. A number with no mark means an inactive call. The source made the active and inactive calls. Cut-off read from the data, not from the text of the source: active = growth inhibition above about 70%; inactive = the rest.
# Assays:
# [1] = NCI Yeast Anticancer Drug Screen. Data for the rad52 strain (AID 147);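 note: 0% = growth of vehicle-treated control cultures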; conditions: S. cerevisiae rad52 mutant growth inhibition, active compounds read high
# Method in brief: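 The repair-mutant yeast strain was incubated with compounds, then growth was read and inhibition derived relative to vehicle.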
# [2] = NCI Yeast Anticancer Drug Screen. Data for the wt1 strain (AID 149);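 note: 0% = growth of vehicle-treated wt1 cultures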; conditions: S. cerevisiae wt1 strain (SPY 50644) growth inhibition, active compounds read high
# Method in brief: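 Measured: growth of wt1 yeast under compound versus vehicle treatment, reported as inhibition.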
# [3] = NCI Yeast Anticancer Drug Screen. Data for the rad50EPP+ strain (AID 151);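 note: 0% = growth of vehicle-treated control cultures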; conditions: S. cerevisiae rad50 mutant strain, active compounds read high
# Method in brief: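 Vehicle-normalised growth inhibition; rad50EPP+ yeast strain, altered in DNA damage repair, compound-treated.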
# [4] = NCI Yeast Anticancer Drug Screen. Data for the mgt1 strain (AID 153); conditions: S. cerevisiae mgt1 mutant growth inhibition, active compounds read high
# Method in brief: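 Vehicle-normalized growth inhibition is determined in mgt1 yeast, a strain selected for a defined alteration in DNA repair or cell cycle control.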
# [5] = NCI Yeast Anticancer Drug Screen. Data for the rad50 strain (AID 155);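 note: 0% = growth of vehicle-only cultures of the same strain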; conditions: S. cerevisiae rad50 strain growth inhibition, active compounds read high
# Method in brief: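 Growth of the mutant yeast was measured after compound exposure and referenced to vehicle-treated cultures.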
# [6] = NCI Yeast Anticancer Drug Screen. Data for the mec2-1 strain (AID 157); conditions: S. cerevisiae mec2-1 strain, active compounds read high
# Method in brief: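 Mutant yeast (mec2-1) grown with compound; growth inhibition relative to vehicle control reported.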
# [7] = NCI Yeast Anticancer Drug Screen. Data for the rad14 strain (AID 159);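 note: 0% = growth of vehicle-treated control cultures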; conditions: S. cerevisiae rad14 strain growth inhibition, active compounds read high
# Method in brief: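 Here, inhibition of yeast growth was measured after compound exposure, using a strain with a genetic defect in DNA damage repair and vehicle-treated cultures as the reference.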
# [8] = NCI Yeast Anticancer Drug Screen. Data for the sgs1 mgt1 strain (AID 161);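 note: 0% = growth of cultures given vehicle only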; conditions: S. cerevisiae sgs1 mgt1 strain, active compounds read high
# Method in brief: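 Percent growth inhibition was derived by comparing compound-exposed mutant yeast with vehicle-exposed cultures. The strain carries alterations in DNA damage repair.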
# [9] = NCI Yeast Anticancer Drug Screen. Data for the CLN2oe strain (AID 163);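 note: 0% = growth of vehicle-only control cultures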; conditions: S. cerevisiae CLN2oe strain, active compounds read high
# Method in brief: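 Compounds are applied to yeast harbouring a defined cell-cycle control change; reduced growth compared with vehicle-treated controls gives the value.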
# [10] = NCI Yeast Anticancer Drug Screen. Data for the cln2 rad14 strain (AID 165);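 note: 0% = growth equal to vehicle treated cultures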; conditions: S. cerevisiae cln2 rad14 strain, active compounds read high
# Method in brief: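 Readout is yeast growth inhibition versus vehicle-treated controls, using a strain with cln2 and rad14 alterations exposed to compound.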
# [11] = NCI Yeast Anticancer Drug Screen. Data for the bub3 strain (AID 167); conditions: S. cerevisiae bub3 mutant strain, active compounds read high
# Method in brief: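 Whole-cell yeast assay. The mutant strain was incubated with compounds, and growth inhibition was determined by comparison with vehicle-treated cells.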
# [12] = NCI Yeast Anticancer Drug Screen. Data for the wt2 strain (AID 169);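 note: 0% = growth of vehicle-treated yeast cultures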; conditions: S. cerevisiae wt2 strain growth inhibition, active compounds read high
# Method in brief: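 Against vehicle-treated controls, the growth of yeast exposed to each compound was compared, and the inhibition was recorded.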
# [13] = NCI Yeast Anticancer Drug Screen. Data for the mlh1 strain (AID 171);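 note: 0% = growth of vehicle-treated control cultures of the same strain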; conditions: S. cerevisiae mlh1 strain growth inhibition, active compounds read high
# Method in brief: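 Measured: yeast growth. Reference: vehicle-treated controls. Organism: strain with a defined alteration affecting DNA damage repair or cell cycle control, treated with compound.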
# [14] = NCI Yeast Anticancer Drug Screen. Data for the sgs1 strain (AID 173);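 note: 0% = growth of vehicle-only control cultures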; conditions: S. cerevisiae sgs1 mutant, active compounds read high
# Method in brief: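 Each compound was added to cultures of the altered yeast strain. Growth was recorded, and inhibition was derived by comparison with vehicle controls.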
# [15] = NCI Yeast Anticancer Drug Screen. Data for the mlh1 rad18 strain (AID 175); conditions: S. cerevisiae mlh1 rad18 strain growth inhibition, active compounds read high
# Method in brief: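 Genetically defined yeast (DNA repair-deficient) exposed to compounds; growth inhibition determined relative to vehicle.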
# [16] = NCI Yeast Anticancer Drug Screen. Data for the rad18 strain (AID 177); conditions: S. cerevisiae rad18 mutant growth inhibition, active compounds read high
# Method in brief: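 Vehicle-treated cultures served as the baseline for scoring compound-induced growth inhibition in DNA-repair-mutant yeast.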
# [17] = at 5.0 µM (retest, dose inferred, filed as 0.5)
# [18] = at 50.0 µM (retest, dose inferred, filed as 5.0)
structure (smiles),measurement,setting,value
O=C(NC(=S)Nc1ccccn1)c1ccccc1,growth inhibition,[1]; at 1.2 µM,-30%
same,growth inhibition,[1]; at 3.7 µM,-43%
same,growth inhibition,[1]; at 11.0 µM,-35%
same,growth inhibition,[1]; at 33.0 µM,-28%
same,growth inhibition,[1]; at 100.0 µM,-22%
same,growth inhibition,[2]; at 1.2 µM,-26%
same,growth inhibition,[2]; at 3.7 µM,-36%
same,growth inhibition,[2]; at 11.0 µM,-32%
same,growth inhibition,[2]; at 33.0 µM,-19%
same,growth inhibition,[2]; at 100.0 µM,-24%
same,growth inhibition,[3]; at 1.2 µM,-30%
same,growth inhibition,[3]; at 3.7 µM,-51%
same,growth inhibition,[3]; at 11.0 µM,-69%
same,growth inhibition,[3]; at 33.0 µM,-53%
same,growth inhibition,[3]; at 100.0 µM,25%
same,growth inhibition,[4]; at 1.2 µM,-62%
same,growth inhibition,[4]; at 3.7 µM,-40%
same,growth inhibition,[4]; at 11.0 µM,-58%
same,growth inhibition,[4]; at 33.0 µM,-41%
same,growth inhibition,[4]; at 100.0 µM,-22%
same,growth inhibition,[5]; at 1.2 µM,-12%
same,growth inhibition,[5]; at 3.7 µM,-9%
same,growth inhibition,[5]; [17],97% (active)
same,growth inhibition,[5]; at 11.0 µM,-19%
same,growth inhibition,[5]; at 33.0 µM,-30%
same,growth inhibition,[5]; [18],100% (active)
same,growth inhibition,[5]; at 50.0 µM,28.7%
same,growth inhibition,[5]; at 100.0 µM,-14%
same,growth inhibition,[6]; at 1.2 µM,-73%
same,growth inhibition,[6]; at 3.7 µM,-55%
same,growth inhibition,[6]; [17],100% (active)
same,growth inhibition,[6]; at 11.0 µM,-51%
same,growth inhibition,[6]; at 33.0 µM,-54%
same,growth inhibition,[6]; [18],100% (active)
same,growth inhibition,[6]; at 50.0 µM,25.1%
same,growth inhibition,[6]; at 100.0 µM,-50%
same,growth inhibition,[7]; at 1.2 µM,-30%
same,growth inhibition,[7]; at 3.7 µM,-20%
same,growth inhibition,[7]; at 11.0 µM,-19%
same,growth inhibition,[7]; at 33.0 µM,-21%
same,growth inhibition,[7]; at 100.0 µM,-23%
same,growth inhibition,[8]; [17],-21%
same,growth inhibition,[8]; [18],50%
same,growth inhibition,[8]; at 50.0 µM,60.5%
same,growth inhibition,[9]; at 1.2 µM,-4%
same,growth inhibition,[9]; at 3.7 µM,-15%
same,growth inhibition,[9]; at 11.0 µM,-11%
same,growth inhibition,[9]; at 33.0 µM,-23%
same,growth inhibition,[9]; at 100.0 µM,-15%
same,growth inhibition,[10]; [17],36%
same,growth inhibition,[10]; [18],10%
same,growth inhibition,[10]; at 50.0 µM,-9.05%
same,growth inhibition,[11]; at 1.2 µM,-19%
same,growth inhibition,[11]; at 3.7 µM,-22%
same,growth inhibition,[11]; [17],13%
same,growth inhibition,[11]; at 11.0 µM,-13%
same,growth inhibition,[11]; at 33.0 µM,5%
same,growth inhibition,[11]; [18],57%
same,growth inhibition,[11]; at 50.0 µM,63%
same,growth inhibition,[11]; at 100.0 µM,19%
same,growth inhibition,[12]; at 1.2 µM,-32%
same,growth inhibition,[12]; at 3.7 µM,-32%
same,growth inhibition,[12]; at 11.0 µM,-38%
same,growth inhibition,[12]; at 33.0 µM,-27%
same,growth inhibition,[12]; at 100.0 µM,-20%
same,growth inhibition,[13]; at 1.2 µM,-38%
same,growth inhibition,[13]; at 3.7 µM,-34%
same,growth inhibition,[13]; at 11.0 µM,-26%
same,growth inhibition,[13]; at 33.0 µM,-40%
same,growth inhibition,[13]; at 100.0 µM,-37%
same,growth inhibition,[14]; at 1.2 µM,-54%
same,growth inhibition,[14]; at 3.7 µM,-71%
same,growth inhibition,[14]; at 11.0 µM,-47%
same,growth inhibition,[14]; at 33.0 µM,-36%
same,growth inhibition,[14]; at 100.0 µM,-31%
same,growth inhibition,[15]; [17],100% (active)
same,growth inhibition,[15]; [18],100% (active)
same,growth inhibition,[15]; at 50.0 µM,19.2%
same,growth inhibition,[16]; at 1.2 µM,-60%
same,growth inhibition,[16]; at 3.7 µM,-56%
same,growth inhibition,[16]; at 11.0 µM,-29%
same,growth inhibition,[16]; at 33.0 µM,-38%
same,growth inhibition,[16]; at 100.0 µM,-43%
